Results: PubChem BioAssay AID1259417 (TB Discovery Research, Infectious Disease Research Institute, 2018)
About 760 (69%) of roughly 1,100 compounds were called active. No rule for the calls is given here. So high a share suggests a set chosen from earlier hits. Some of the results follow.

Test: M. tuberculosis growth inhibition, HTS (AID 1259417);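 also: bacteria grown with compound for 5 days at 37 °C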
Conditions: stronger effect = higher value, concentration not given here
[1] = M. tuberculosis DsRed fluorescence growth inhibition
[2] = M. tuberculosis growth inhibition

| Structure (SMILES) | inhibition [1] | inhibition [2] [%] |
| --- | --- | --- |
| COc1ccc(C(=O)C(CN2CCCCC2)c2ccccc2)cc1 (stereo not given) | 31.4% (active) | 66.8 |
| COc1cccc(NC(=O)c2c(NC(=O)c3cccnc3)sc3c2CCC3)c1 | 92.4% (active) | 95.5 |
| COc1cccc(NC(=O)c2c(NC(=O)c3cccc(C)c3)sc3c2CCC3)c1 | -1.15% (inactive) | -10.7 |
| COC(=O)c1ccc(COC(=O)c2ccccc2Cl)cc1 | 0.593% (inactive) | 15.3 |
| CCc1cc2c(=O)c(-c3ccc(OC)cc3)coc2cc1OCC(=O)OC | 63.7% (active) | 86.9 |
| Oc1cccc(Nc2nc(NCc3ccccc3)c3ccccc3n2)c1 | -1.72% (inactive) | -16.1 |
| Cc1c(CNC(=O)c2cnn3c2NC(c2ccc(Br)cc2)CC3C(F)(F)F)cnn1C (stereo not given) | 57.6% (active) | 17.9 |
| N=c1c2c(-c3ccccc3)c(-c3ccccc3)n(Cc3ccco3)c2ncn1Cc1ccco1 | 71% (active) | 61.5 |
| COC(=O)c1ccc(NC(=O)CSc2nnc(Cc3ccc(OC)cc3)o2)cc1 | 18.7% (active) | 53.1 |
| O=C(Nc1nnc(-c2ccc(Br)cc2)o1)c1ccccc1F | 80.9% (active) | 94.2 |
| COC(=O)CN1C(c2ccc(OC)cc2)=Nc2ccc(Cl)cc2C1c1ccccc1 (stereo not given) | 52.5% (active) | 79.3 |
| Cc1ccc(C2CC(C(F)(F)F)n3nc(C(=O)NCc4ccco4)cc3N2)cc1 (stereo not given) | 80% (active) | 76.1 |
| CSc1nsc(SCC(=O)Nc2ccc(OC(C)=O)cc2)n1 | 8.33% (inactive) | 24.6 |
| CC1CC(C)CN(C(=O)COC(=O)c2cc3ccccc3cc2O)C1 (stereo not given) | 36.3% (active) | 90.7 |
| CCOC(=O)c1c(NC(=S)NC2CCN(Cc3ccccc3)CC2)sc(C)c1-c1ccccc1 | 21.1% (inactive) | -12.2 |
| COC(=O)COc1ccc(-c2ccc(F)cc2)cc1C=O | 39.2% (active) | 85.5 |
| O=C(Nc1ncnc2sc3c(c12)CCCC3)c1ccc(F)cc1 | 26.6% (active) | 61.8 |
| Cc1cc(OCCCCn2ccnc2)ccc1C(C)C | 99.8% (active) | 98.9 |
| Cc1ccc(Nc2ccc(-n3ccnc3)nn2)cc1Cl | 42% (active) | 27.3 |
| O=C(Oc1cccc2cccnc12)c1ccccc1F | 101% (active) | 101 |
| O=C(OCC(=O)N1CCCCC1)c1cc2ccccc2cc1O | 47.8% (active) | 88.2 |
| CC(=O)c1ccc(NC(=O)NC(C)C23CC4CC(CC(C4)C2)C3)cc1 (stereo not given) | 98.3% (active) | 94.8 |
| CCOc1ccc(Nc2nc(-c3ccccn3)cs2)cc1 | 89.5% (active) | 92 |
| O=C(CC12CC3CC(CC(C3)C1)C2)Nc1ccc2ccccc2c1 | 99.1% (active) | 96.6 |
| Cc1nnc(NC(=O)c2ccc3ccccc3c2)o1 | 98.3% (active) | 99.1 |
